# Assay results from ChEMBL document CHEMBL5724796, “Tm Shift (DSF) assay results for EUbOPEN Chemogenomics Library” (2024).
# Key:
# Conditions in all cases: Compound concentration 20.0 uM
# [1] = molecular target: Tyrosine-protein kinase ABL1 (Homo sapiens) (UniProt P00519)
# [2] = molecular target: Bromodomain-containing protein 4 (Homo sapiens) (UniProt O60885)
# [3] = molecular target: Cyclin-dependent kinase 2 (Homo sapiens) (UniProt P24941)
# [4] = molecular target: Casein kinase I isoform delta (Homo sapiens) (UniProt P48730)
# [5] = molecular target: Glycogen synthase kinase-3 beta (Homo sapiens) (UniProt P49841)
# [6] = molecular target: Mitogen-activated protein kinase 1 (Homo sapiens) (UniProt P28482)
# [7] = molecular target: T1, Aurora kinase A (Homo sapiens) (UniProt O14965)
# T1 sequence (whole entry): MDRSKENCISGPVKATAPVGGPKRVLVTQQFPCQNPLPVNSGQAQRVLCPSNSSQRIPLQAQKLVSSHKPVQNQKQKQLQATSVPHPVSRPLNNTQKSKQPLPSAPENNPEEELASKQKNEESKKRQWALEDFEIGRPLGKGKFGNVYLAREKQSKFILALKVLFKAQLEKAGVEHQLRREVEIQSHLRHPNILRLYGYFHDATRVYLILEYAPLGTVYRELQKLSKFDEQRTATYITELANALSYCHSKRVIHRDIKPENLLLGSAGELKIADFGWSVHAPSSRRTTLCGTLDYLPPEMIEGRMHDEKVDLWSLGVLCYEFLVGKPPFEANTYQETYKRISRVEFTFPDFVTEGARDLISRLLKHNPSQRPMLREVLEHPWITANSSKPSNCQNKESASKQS
# [8] = molecular target: T2, Transcription intermediary factor 1-alpha (Homo sapiens) (UniProt O15164)
# T2 sequence (whole entry): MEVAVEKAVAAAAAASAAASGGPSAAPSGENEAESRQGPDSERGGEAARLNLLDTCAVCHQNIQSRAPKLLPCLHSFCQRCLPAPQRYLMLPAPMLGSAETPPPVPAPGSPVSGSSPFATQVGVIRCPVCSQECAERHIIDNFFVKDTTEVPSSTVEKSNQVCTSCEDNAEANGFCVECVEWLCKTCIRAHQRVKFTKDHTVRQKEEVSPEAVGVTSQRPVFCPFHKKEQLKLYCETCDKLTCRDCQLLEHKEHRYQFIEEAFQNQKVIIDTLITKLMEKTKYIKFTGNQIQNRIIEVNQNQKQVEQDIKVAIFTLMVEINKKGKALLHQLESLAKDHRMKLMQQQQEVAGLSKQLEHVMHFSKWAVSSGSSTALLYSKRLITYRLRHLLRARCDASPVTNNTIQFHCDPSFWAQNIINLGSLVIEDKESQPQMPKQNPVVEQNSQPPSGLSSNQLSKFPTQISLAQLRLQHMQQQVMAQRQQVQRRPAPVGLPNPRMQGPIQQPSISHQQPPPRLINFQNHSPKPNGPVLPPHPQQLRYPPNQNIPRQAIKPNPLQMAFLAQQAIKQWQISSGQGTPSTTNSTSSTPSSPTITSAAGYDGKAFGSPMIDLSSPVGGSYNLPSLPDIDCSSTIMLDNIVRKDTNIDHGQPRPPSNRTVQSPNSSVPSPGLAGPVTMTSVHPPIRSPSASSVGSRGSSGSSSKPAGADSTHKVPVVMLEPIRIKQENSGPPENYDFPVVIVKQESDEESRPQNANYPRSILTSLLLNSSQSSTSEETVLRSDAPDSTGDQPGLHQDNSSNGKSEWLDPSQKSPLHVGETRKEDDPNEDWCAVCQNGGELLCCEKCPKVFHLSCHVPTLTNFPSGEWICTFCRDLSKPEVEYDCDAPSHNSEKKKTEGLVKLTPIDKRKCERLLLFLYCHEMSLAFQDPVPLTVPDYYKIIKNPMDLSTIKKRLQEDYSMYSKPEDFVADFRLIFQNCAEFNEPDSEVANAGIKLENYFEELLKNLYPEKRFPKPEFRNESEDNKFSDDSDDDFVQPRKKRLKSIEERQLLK
# Sequence of Casein kinase I isoform delta (Homo sapiens) (P48730 whole entry, looked up, canonical isoform): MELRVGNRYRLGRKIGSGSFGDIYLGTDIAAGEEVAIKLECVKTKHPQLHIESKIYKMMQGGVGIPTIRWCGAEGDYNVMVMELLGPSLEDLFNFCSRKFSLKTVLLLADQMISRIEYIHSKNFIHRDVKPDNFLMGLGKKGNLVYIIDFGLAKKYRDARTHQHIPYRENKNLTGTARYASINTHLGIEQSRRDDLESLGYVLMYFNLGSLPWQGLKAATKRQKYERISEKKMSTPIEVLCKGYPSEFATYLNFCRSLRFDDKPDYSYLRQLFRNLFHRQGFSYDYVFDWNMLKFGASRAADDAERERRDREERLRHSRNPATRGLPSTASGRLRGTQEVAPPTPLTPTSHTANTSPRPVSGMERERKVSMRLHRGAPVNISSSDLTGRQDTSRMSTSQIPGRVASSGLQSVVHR
# Sequence of Tyrosine-protein kinase ABL1 (Homo sapiens) (P00519 whole entry): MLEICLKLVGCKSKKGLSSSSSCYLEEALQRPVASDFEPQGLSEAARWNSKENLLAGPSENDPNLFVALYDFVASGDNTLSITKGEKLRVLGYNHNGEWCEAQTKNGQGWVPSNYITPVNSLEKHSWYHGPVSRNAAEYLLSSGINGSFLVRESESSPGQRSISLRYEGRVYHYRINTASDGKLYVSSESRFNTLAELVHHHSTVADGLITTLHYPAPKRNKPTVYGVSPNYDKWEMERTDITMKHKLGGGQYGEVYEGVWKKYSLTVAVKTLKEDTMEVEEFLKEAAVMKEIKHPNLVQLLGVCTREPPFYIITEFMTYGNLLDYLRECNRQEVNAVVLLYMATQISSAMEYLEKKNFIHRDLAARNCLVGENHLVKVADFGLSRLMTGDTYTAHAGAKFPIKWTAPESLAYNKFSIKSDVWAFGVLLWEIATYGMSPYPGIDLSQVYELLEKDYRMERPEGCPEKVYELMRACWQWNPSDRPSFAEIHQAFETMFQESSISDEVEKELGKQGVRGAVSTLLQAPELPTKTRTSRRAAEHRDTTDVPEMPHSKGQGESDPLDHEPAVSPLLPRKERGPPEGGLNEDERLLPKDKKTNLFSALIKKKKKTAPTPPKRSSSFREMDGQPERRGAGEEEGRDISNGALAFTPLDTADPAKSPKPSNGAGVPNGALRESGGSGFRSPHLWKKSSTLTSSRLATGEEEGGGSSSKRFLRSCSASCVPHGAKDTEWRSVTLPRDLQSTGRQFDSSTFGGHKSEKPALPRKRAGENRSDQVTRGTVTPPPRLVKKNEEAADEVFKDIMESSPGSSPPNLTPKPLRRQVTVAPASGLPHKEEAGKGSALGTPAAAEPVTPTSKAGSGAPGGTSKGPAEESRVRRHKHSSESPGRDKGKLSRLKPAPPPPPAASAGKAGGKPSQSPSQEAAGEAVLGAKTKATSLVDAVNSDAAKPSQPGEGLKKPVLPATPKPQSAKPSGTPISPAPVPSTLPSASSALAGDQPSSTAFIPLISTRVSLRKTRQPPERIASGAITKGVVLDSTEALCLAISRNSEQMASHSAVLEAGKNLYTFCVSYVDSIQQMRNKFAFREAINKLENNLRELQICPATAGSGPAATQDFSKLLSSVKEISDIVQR
# Sequence of Mitogen-activated protein kinase 1 (Homo sapiens) (P28482 whole entry): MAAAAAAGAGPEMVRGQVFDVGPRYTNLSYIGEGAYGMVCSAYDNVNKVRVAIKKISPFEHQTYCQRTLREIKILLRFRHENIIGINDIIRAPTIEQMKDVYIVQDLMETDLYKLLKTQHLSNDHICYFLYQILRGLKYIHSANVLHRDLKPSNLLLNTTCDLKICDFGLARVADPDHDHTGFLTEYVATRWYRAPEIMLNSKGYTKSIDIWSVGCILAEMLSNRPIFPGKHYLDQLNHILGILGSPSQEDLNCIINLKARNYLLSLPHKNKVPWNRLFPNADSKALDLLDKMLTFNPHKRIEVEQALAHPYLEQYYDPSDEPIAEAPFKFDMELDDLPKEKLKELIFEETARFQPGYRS
# Sequence of Glycogen synthase kinase-3 beta (Homo sapiens) (P49841 whole entry, looked up): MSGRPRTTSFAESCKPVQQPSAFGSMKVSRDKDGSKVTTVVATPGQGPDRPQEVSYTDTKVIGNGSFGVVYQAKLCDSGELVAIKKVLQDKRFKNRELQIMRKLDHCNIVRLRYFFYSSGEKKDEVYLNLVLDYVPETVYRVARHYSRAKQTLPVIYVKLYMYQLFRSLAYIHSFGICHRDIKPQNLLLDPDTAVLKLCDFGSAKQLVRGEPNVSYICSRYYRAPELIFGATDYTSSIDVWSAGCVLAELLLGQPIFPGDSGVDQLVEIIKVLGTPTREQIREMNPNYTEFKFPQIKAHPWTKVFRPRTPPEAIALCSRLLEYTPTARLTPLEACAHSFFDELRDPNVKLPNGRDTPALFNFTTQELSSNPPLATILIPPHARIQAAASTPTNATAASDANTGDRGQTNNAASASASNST
Structure (SMILES),ΔTm [1] [°C],ΔTm [2] [°C],ΔTm [3] [°C],ΔTm [4] [°C],ΔTm [5] [°C],ΔTm [6] [°C],ΔTm [7] [°C],ΔTm [8] [°C]
O=C(NO)c1cccc(C(=O)NCCc2ccccc2)c1,0.54,-1.69,1.3,0.19,-1.53,0.15,-0.23,-1.33
CNCC[C@@H](Oc1ccccc1C)c1ccccc1,0.14,-2.85,0.13,-0.25,-0.38,0.18,-1.68,0.48
N[C@@H](CCCCB(O)O)C(=O)O,0.06,1.28,0.26,-0.26,-0.55,0.18,-0.4,-0.41
O=c1[nH][nH]c(=O)c2cc(OCC3CCCCC3)ccc12,2.06,-1.15,1.01,-0.01,2.16,0.61,-0.19,1.88
Nc1ncnc2c1nc(NCc1ccc(-c3ccccc3)cc1)n2[C@@H]1O[C@H](CO)[C@@H](O)[C@H]1O,1.36,-3.1,0.21,-0.22,-0.69,0.28,-1.41,-0.53
CN1CCN(c2cc(C(=O)Nc3ncc(SCc4cccc(C(F)(F)F)c4)s3)ccn2)CC1,3.36,-0.44,-0.22,-0.03,0,-0.59,0,-2.66
Cc1cc(OCCCNCC(C)(C)C(N)=O)ccc1Cc1c(O[C@@H]2O[C@H](CO)[C@@H](O)[C@H](O)[C@H]2O)n[nH]c1C(C)C,0.7,-2.92,0.08,-0.08,-0.66,0.38,-2.36,0.9
COc1ccc(C(=O)C2CCN(CC(=O)N(Cc3nc4c(c(=O)[nH]3)COCC4)CC3CC3)CC2)cc1,0.52,-1.61,0.34,-0.4,-0.12,0.46,-1.35,0.91
c1cncc(-c2cnn[nH]2)c1,0.48,-1.91,-0.01,-0.01,-0.3,0.24,-1.49,-0.2
CN1C[C@@H]2[C@H](C1)[C@H]2CN(Cc1ccc(F)c(Cl)c1)C(=O)c1cn(C)cn1,0.53,-2.2,0.3,-0.21,0.04,0.19,-1.34,-1.48
O=C(O)CCNc1cc(N2CCc3ccccc3CC2)nc(-c2ccccn2)n1,0.06,0.28,-0.09,-0.34,0,-0.2,-1.3,0.15
O=C(NCC1CCOCC1)c1n[nH]cc1NC(=O)c1c(F)cccc1F,0.15,-2,3.53,1.77,14.4,0.1,1.73,-0.72
CC(C)c1c(-c2cnn(C(C)(C)C)c2)[nH]c2c(C#N)cnn2c1=O,0.32,-1.11,0.15,-0.24,0.53,0.3,-0.18,0.36
O=C(NCC(=O)N1CCCCC1)Nc1ccc2nnsc2c1,0.46,-0.58,0.28,0.06,0.23,-0.52,-0.71,0.08
CCCSc1nc2c(c(=O)n1-c1ccccc1)SCC2,-0.05,1.58,-0.05,-0.11,-0.82,1.06,0.01,0.72
NC(=O)c1ccc(Oc2ccc(C(N)=O)cc2)cc1,0.24,-0.98,-0.07,0.22,0.02,0.14,-1.15,-0.86
Cc1nn(CC(F)(F)F)cc1Nc1ncc(Br)c(NCc2ccc(S(N)(=O)=O)cc2)n1,2.53,-2.79,0.52,0.99,-0.15,2.84,6.65,1.38
NCCCOc1cc2ccccc2cc1C(=O)NCCOc1cc2ccccc2cc1C(=O)Nc1ccc(Cl)cc1O,0.27,-4.42,-1.85,0.11,-2.72,-1.61,-3.9,-0.59
CN1C(=O)c2c(nn(Cc3ccc(-c4cccc(F)n4)cc3)c2Nc2ccccc2)N2C1=N[C@@H]1CCC[C@@H]12,0.2,0.64,-0.42,-0.09,2.76,0.5,-0.82,0.46
Cc1noc(C)c1-c1cc(Cl)c(Nc2ccccc2C(=O)O)c(Cl)c1,0.49,2.54,-0.13,-0.64,-0.39,0.1,-2.08,-1.42

Structure (SMILES),ΔTm [1] [°C],ΔTm [2] [°C],ΔTm [3] [°C],ΔTm [4] [°C],ΔTm [5] [°C],ΔTm [6] [°C],ΔTm [7] [°C],ΔTm [8] [°C]
Cc1nnn(C)c1-c1cnc2c3cc4cnn(C)c4cc3n([C@H](c3ccccc3)C3CCOCC3)c2c1,0.34,22.9,-0.73,0.09,-1.29,0.17,-2.95,0.06
CCCc1nc(C)c2c(=O)nc(-c3cc(S(=O)(=O)N4CCN(CC)CC4)ccc3OCC)[nH]n12,0.09,1.95,1,0.05,-1.14,0.18,-2.18,1.86
O=C(O)Cn1nnc(-c2ccc(CN(CCCCOc3ccc(CN4CCCC4)cc3)CCc3ccccc3)cc2)n1,0.12,-3.23,-1.15,0.14,-0.71,-0.45,-2.88,-1.13
Nc1ncnc2c1c(I)cn2[C@@H]1O[C@H](CO)[C@@H](O)[C@H]1O,2.62,-1.63,5.37,6.51,3.65,1.9,1.18,0.89
CC(C)NCC(O)COC(Cn1c2ccccc2c2ccccc21)Cn1c2ccccc2c2ccccc21 (stereo not given),0.25,0,-0.87,-0.3,-5.02,-15,-0.78,-3.49
CCCCCCCCCCCCCC(=S)NCCCC[C@H](NC(=O)OCc1ccccc1)C(=O)Nc1ccccc1,0.75,2.49,1.43,0.13,0.6,0.45,-2.19,1.92
C[C@@H]1CCC[C@H](C)N1NC(=O)c1ccc(Cl)c(S(N)(=O)=O)c1,0.07,-0.69,0.04,-0.23,-0.93,0.04,-1.59,0.4
Cn1c(=O)cc(N2CCC[C@@H](N)C2)n(Cc2ccccc2C#N)c1=O,0.31,2.27,1.07,-0.43,0.02,0.02,-1.58,0.69
Cc1cc(S(C)(=O)=O)c(S(C)(=O)=O)cc1C(=O)NC(=N)N,0.73,-0.31,0.23,-0.54,0.15,0.12,-1.63,0.34
CS(=O)(=O)N1CCN(C(=O)c2cnc3ccc(Cl)cc3c2-c2ccc(C3(C#N)CC3)cc2)CC1,0.55,-2.94,0.81,0.96,4.93,0.97,-2.24,-1.2
COc1cc2c(NC3CCN(C)CC3)nc(N3CCCN(C)CC3)nc2cc1OCCCN(C)C,0.04,-1.01,0.12,0.25,-0.54,0.4,-1.36,-0.25
COc1cc(O)cc(CN2CCc3c(cc(Cn4ccn(C)c4=N)cc3-c3ccc(F)cc3C)C2=O)c1,0.41,-3.72,-0.56,-0.83,-0.55,0.04,-2.93,-1.53
C/C=C1\NC(=O)[C@H]2CSSCC/C=C/[C@H](CC(=O)N[C@H](C(C)C)C(=O)N2)OC(=O)[C@H](C(C)C)NC1=O,-1.22,-2.72,-0.96,-0.77,-0.05,-6.13,-0.48,0.22
COc1ccc2nc3[nH]nc(C)c3c(NCCOCCO)c2c1,0.63,-1.31,0.26,0.76,2.8,-0.01,0.31,-0.59
CCCSc1nc(N[C@@H]2C[C@H]2c2ccc(F)c(F)c2)c2nnn([C@@H]3C[C@H](OCCO)[C@@H](O)[C@H]3O)c2n1,0.97,-3.15,-0.32,-0.02,-1.82,0.5,-2.27,0.03
O=C(Nc1c(Cl)cncc1Cl)c1ccc(OC(F)F)c(OCC2CC2)c1,0.75,-3.16,0.32,-0.3,0.27,0.36,-2.31,2.4
CC(=O)N[C@@H](CC(=O)O)C(=O)N[C@@H](CCC(=O)O)C(=O)N[C@H](C(=O)N[C@@H](CC(=O)O)C(=O)CCl)C(C)C,0.1,-2.64,-0.35,-0.06,0.4,-0.58,-1.91,-0.93
CC(C)(C)NS(=O)(=O)c1cccc2c(NC(=O)[C@H](Cc3ccccc3)NC(=O)C3CCCCC3)cccc12,0.13,1.07,0.3,-1.46,-0.2,-10.5,-2.29,2.01
COc1ccc(N2CCN(C(=O)c3cc4c(s3)-c3ccccc3S(=O)(=O)C4)CC2)cc1,0.15,-2.04,0.12,-0.01,-0.71,0.36,-1.67,0.69
CC(C)(C)OC(=O)Nc1ccc(-c2cc(C(=O)NCCCCCCC(=O)NO)no2)cc1,-1.36,0,-1.64,-3.22,0,0,-4.92,-2.07
